From ChEMBL document CHEMBL1961873, “Compounds: GSK PKIS; Assays: Nanosyn kinase panel” (2012) come the findings set out here.

Assay [1] has as its target Platelet-derived growth factor receptor beta (Homo sapiens) (UniProt P09619). To be noted: at 1 µM.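 Also: each value is a mean percent inhibition.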
The target in assay [2] is Tyrosine-protein kinase FRK (Homo sapiens) (UniProt P42685). To be noted: at 0.1 µM.
For assay [3] the target is unchanged. To be noted: at 1 µM.
Assay [4] has as its target Protein-tyrosine kinase 2-beta (Homo sapiens) (UniProt Q14289). To be noted: at 0.1 µM.
The target is the same in assay [5]. To be noted: at 1 µM.
The target of assay [6] is Proto-oncogene tyrosine-protein kinase receptor Ret (Homo sapiens) (UniProt P07949). To be noted: at 0.1 µM.
Chain of Proto-oncogene tyrosine-protein kinase receptor Ret (Homo sapiens) (P07949 whole entry): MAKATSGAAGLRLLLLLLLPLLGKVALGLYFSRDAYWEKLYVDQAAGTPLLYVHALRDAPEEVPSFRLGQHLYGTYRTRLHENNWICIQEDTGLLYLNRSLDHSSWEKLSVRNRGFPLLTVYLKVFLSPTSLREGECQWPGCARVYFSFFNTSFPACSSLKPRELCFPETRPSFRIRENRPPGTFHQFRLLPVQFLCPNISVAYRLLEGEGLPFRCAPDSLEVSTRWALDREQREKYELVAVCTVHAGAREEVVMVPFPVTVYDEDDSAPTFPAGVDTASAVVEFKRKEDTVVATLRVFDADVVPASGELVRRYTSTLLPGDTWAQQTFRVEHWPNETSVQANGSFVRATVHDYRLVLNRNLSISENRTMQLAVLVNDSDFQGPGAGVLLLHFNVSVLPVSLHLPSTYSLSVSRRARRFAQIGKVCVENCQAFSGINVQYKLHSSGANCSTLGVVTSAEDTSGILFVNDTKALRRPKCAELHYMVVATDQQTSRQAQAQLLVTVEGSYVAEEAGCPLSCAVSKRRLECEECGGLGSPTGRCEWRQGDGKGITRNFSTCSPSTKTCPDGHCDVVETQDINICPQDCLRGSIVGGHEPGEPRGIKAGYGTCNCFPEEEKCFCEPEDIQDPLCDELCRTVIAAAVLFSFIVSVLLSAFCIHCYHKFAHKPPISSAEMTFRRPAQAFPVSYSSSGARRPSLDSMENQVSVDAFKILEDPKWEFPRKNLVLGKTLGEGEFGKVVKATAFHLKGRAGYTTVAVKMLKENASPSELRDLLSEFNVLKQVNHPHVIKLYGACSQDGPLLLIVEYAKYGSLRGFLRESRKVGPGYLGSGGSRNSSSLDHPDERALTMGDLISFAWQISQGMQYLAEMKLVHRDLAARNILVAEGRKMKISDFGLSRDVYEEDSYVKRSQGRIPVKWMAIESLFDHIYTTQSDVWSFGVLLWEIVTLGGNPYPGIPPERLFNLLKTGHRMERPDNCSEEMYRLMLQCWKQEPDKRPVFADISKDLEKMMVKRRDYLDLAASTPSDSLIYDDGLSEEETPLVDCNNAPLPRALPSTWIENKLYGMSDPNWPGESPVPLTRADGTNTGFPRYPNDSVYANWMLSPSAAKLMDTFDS
Assay [7] has the same target. To be noted: at 1 µM.
Assay [8] has as its system Proto-oncogene tyrosine-protein kinase receptor Ret (Homo sapiens), P07949 [V804L]. To be noted: at 0.1 µM.
Assay [9] shares this test system. To be noted: at 1 µM.
Assay [10] relates to Proto-oncogene tyrosine-protein kinase receptor Ret (Homo sapiens), P07949 [Y791F]. To be noted: at 0.1 µM.
Chain of Proto-oncogene tyrosine-protein kinase receptor Ret (Homo sapiens), P07949 [Y791F] (P07949 whole entry Y791F): as the sequence (P07949 whole entry) above, with Y791F counted along it

Chain of Proto-oncogene tyrosine-protein kinase receptor Ret (Homo sapiens), P07949 [V804L] (P07949 whole entry V804L): as the sequence (P07949 whole entry) above, with V804L counted along it
Chain of Protein-tyrosine kinase 2-beta (Homo sapiens) (Q14289 whole entry, looked up): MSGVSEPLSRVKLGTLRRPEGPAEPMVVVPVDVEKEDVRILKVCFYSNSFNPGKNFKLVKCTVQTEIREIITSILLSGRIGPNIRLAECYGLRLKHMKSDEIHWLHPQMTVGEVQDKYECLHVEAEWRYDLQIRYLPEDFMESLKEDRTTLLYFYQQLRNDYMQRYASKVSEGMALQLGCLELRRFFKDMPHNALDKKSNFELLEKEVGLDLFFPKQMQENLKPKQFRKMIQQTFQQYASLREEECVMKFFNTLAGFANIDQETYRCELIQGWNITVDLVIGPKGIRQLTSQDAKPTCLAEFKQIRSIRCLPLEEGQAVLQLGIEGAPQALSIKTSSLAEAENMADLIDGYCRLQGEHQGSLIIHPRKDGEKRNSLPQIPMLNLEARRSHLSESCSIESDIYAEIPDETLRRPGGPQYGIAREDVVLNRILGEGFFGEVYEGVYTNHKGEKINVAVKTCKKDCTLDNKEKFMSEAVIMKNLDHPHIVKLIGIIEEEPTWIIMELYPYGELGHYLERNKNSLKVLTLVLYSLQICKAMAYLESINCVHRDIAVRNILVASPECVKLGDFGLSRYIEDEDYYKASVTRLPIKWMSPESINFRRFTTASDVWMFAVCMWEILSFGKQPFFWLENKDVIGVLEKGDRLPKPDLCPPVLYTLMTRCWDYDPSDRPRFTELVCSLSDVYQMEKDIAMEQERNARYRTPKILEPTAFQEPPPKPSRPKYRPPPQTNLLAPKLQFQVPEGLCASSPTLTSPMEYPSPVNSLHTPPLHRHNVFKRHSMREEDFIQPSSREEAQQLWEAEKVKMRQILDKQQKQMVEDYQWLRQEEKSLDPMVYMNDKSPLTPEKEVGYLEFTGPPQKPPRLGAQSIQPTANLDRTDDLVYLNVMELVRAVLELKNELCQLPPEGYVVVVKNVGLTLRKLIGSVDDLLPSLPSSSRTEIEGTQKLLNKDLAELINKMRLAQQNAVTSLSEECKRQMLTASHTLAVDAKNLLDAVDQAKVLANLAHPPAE
Chain of Tyrosine-protein kinase FRK (Homo sapiens) (P42685 whole entry): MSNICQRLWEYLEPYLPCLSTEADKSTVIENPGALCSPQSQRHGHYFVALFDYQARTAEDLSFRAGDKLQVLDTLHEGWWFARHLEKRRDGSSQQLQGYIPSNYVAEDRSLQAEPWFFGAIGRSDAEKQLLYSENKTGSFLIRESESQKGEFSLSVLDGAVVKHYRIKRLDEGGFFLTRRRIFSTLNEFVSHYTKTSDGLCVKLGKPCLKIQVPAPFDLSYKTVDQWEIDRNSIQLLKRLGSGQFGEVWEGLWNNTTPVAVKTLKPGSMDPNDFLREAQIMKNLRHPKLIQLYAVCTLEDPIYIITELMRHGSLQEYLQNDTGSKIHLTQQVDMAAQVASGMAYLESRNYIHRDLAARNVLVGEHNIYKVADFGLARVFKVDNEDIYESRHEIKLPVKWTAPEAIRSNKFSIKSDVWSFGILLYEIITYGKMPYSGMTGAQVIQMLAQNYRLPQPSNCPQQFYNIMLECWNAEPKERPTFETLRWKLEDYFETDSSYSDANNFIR
Chain of Platelet-derived growth factor receptor beta (Homo sapiens) (P09619 whole entry): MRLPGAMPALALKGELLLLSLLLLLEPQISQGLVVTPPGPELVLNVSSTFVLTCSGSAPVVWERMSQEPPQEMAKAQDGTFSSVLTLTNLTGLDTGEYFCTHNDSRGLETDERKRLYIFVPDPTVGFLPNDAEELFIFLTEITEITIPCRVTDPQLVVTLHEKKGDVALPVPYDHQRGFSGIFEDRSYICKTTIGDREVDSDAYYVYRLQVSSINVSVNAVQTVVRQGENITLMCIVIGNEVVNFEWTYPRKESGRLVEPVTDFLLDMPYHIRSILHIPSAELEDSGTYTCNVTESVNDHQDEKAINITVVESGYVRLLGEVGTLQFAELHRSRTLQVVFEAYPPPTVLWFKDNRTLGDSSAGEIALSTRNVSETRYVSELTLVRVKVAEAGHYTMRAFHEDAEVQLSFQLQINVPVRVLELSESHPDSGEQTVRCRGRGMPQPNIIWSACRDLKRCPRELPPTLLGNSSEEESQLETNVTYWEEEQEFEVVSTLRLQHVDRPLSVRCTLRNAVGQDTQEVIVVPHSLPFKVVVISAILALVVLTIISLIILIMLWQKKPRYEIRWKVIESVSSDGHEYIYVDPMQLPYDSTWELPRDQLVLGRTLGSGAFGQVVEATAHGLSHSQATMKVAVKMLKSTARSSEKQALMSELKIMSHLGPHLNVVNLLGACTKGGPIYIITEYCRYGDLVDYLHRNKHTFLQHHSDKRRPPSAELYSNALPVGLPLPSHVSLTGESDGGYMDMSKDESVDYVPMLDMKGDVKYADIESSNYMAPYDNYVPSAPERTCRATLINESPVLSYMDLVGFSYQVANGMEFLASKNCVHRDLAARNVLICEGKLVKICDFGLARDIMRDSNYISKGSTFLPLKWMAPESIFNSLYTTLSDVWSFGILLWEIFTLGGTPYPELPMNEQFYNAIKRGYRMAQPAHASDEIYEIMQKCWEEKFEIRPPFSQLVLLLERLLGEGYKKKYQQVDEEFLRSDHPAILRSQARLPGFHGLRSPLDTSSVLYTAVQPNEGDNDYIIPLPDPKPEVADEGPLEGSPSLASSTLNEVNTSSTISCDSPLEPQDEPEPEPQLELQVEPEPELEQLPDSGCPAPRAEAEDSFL

What is called inhibition is the relative decrease from the control value, in per cent. Consider `CS(=O)(=O)CCNCc1ccc(-c2ccc3ncnc(Nc4ccc(OCc5ccccc5)c(C(F)(F)F)c4)c3c2)o1`, for which the inhibition came out at 2% in assay [1]; 3.35% in assay [2]; 2.29% in assay [3]; 8.29% in assay [4]; 7.02% in [5]; 5.03% in assay [6]. The inhibition worked out at 2.3% in assay [7], 3.65% in assay [8], 4.42% in assay [9] and 6.07% in [10].

`O=C(Nc1n[nH]c2cc(-c3ccc(F)cc3)ccc12)C1CC1`: the inhibition in assay [1] was 7.77%; in assay [2] it was 1.74%; in [3] it was 2.21%; in assay [4], 9.12%; in [5] it was 9.39%; in assay [6], 2.79%. Moreover, the inhibition in assay [7] was 3.73%; in assay [8], 2.36%; in assay [9], 3.06%; in assay [10], 4.2%.

With `COc1ccc(-c2nn3ncccc3c2-c2ccnc(Nc3ccc4c(c3)OCCO4)n2)cc1`, the inhibition in assay [1] was 20.6%; in assay [2], 0.87%; in [3], 3.44%; in [4], -3.39%; in [5], 10.2%; in assay [6], 8.94%. In addition, the inhibition is 47.3% in assay [7], 3.01% in assay [8], 3.4% in assay [9] and 11.7% in assay [10].

For `COc1cc(Nc2nccc(Nc3ccc4c(C)n[nH]c4c3)n2)cc(OC)c1OC`, the inhibition came out at 87.5% in assay [1]; 1.94% in assay [2]; 11.5% in assay [3]; 25.2% in assay [4]; 84.3% in [5]; 51.1% in [6]. In addition, the inhibition in [7] is 84%; in [8] it was 25.3%; in [9], 68.7%; in assay [10] it was 57.5%.

For `Nc1nc(-c2ccc(F)cc2)c(-c2ccc3ncccc3n2)s1`, the inhibition in assay [1] was found to be 42.9%; in [2] it was 2.59%; in assay [3] it was 2.66%; in assay [4], 10%; in [5], 14.3%; in assay [6] it was 8.56%. For the same molecule, the inhibition in assay [7] was found to be 14.8%; in assay [8], 4.68%; in assay [9], 7.83%; in [10] it was 7.45%.

Turning to `NS(=O)(=O)c1ccc(Nc2ncc(-c3ccccc3)o2)cc1`, the inhibition in [1] amounted to 46.6%; in [2], 1.2%; in assay [3], 1.36%; in assay [4] it was 10.6%; in [5], 19.8%; in assay [6], 3.66%. Also, the inhibition in assay [7] amounted to 7.66%; in assay [8], 3.57%; in assay [9], 10%; in assay [10] it was 0.77%.

`CC(=O)NCc1cccc(C#Cc2cncnc2Nc2ccc(OCc3cccc(F)c3)c(Cl)c2)c1`: the inhibition is 6.15% in assay [1]; 1.61% in assay [2]; 1.03% in assay [3]; 3.96% in assay [4]; 0.92% in [5]; 3.99% in [6]. Moreover, the inhibition in assay [7] was found to be 20.2%; in [8], 2.58%; in assay [9], 6.73%; in assay [10], 1.6%.

As to `Fc1ccc(-c2nn3ccccc3c2-c2ccncc2)cc1`, the inhibition stood at 12.7% in assay [1]; 0.42% in assay [2]; 1.58% in [3]; 3.99% in assay [4]; 4.06% in [5]; 1.59% in assay [6]. Moreover, the inhibition in [7] is 5.12%; in [8] it was 0.36%; in assay [9], 1.74%; in assay [10], 4.32%.

In the case of `CN1CCC(n2cnc(-c3ccc(F)cc3)c2-c2ccnc(N)n2)CC1`, the inhibition was 29.6% in assay [1]; 0.15% in [2]; 1.13% in assay [3]; -2.24% in [4]; 6.37% in assay [5]; 5.6% in assay [6]. Besides, the inhibition in assay [7] is 18.7%; in assay [8], 1.63%; in [9] it was 13.3%; in assay [10], 4.75%.

On to `COc1ccc(-c2oc3ncnc(N)c3c2-c2ccc(NC(=O)Nc3cc(C(F)(F)F)ccc3F)cc2)cc1`, for which the inhibition turned out to be 80.4% in [1]; 11.5% in [2]; 65% in [3]; 18.8% in assay [4]; 91% in assay [5]; 89% in [6]. Besides, the inhibition in assay [7] is 93.6%; in [8], 69.5%; in [9] it was 87.8%; in [10], 74.4%.

As to `[O-][S+]1CCN(Cc2ccc(-c3ccc4ncnc(Nc5ccc(OCc6cccc(F)c6)c(Cl)c5)c4c3)o2)CC1`, the inhibition in assay [1] turned out to be 8%; in assay [2], 4.01%; in [3], 4.89%; in assay [4], 4.76%; in [5], 11.7%; in assay [6], 3.9%. The inhibition was found to be 8.36% in assay [7], 7.71% in assay [8], 16.5% in assay [9] and 6.06% in assay [10].

In the case of `CCn1c(-c2nonc2N)nc2ccccc21`, the inhibition in [1] came to 5.69%; in assay [2] it was 0.05%; in assay [3], 1.69%; in assay [4], 4.43%; in assay [5], 7.84%; in assay [6], 1.65%. Besides, the inhibition in assay [7] is 3.15%; in [8], 2.56%; in assay [9], 0.52%; in assay [10], 4.13%.

Turning to `Fc1ccc(-c2nn3ncccc3c2-c2ccnc(Nc3ccc4c(c3)OCCO4)n2)cc1`, the inhibition in [1] was 69.7%; in assay [2] it was 5.64%; in assay [3], 25.4%; in assay [4] it was 16.4%; in [5] it was 44%; in assay [6], 23.5%. The inhibition in assay [7] turned out to be 64.9%; in assay [8] it was 4.29%; in assay [9] it was 4.6%; in [10], 30.8%.

With `O=C(O[C@H]1CN[C@H](C#Cc2cc3ncnc(Nc4ccc(Cc5ccccc5)cc4)c3s2)C1)N1CCOCC1`, the inhibition in assay [1] was 0.85%; in assay [2] it was 1.3%; in [3], 1.99%; in assay [4], 0.11%; in assay [5], -6.94%; in assay [6] it was 3.39%. The inhibition came out at 5.06% in assay [7], 1.75% in [8], 2.21% in assay [9] and 1.94% in assay [10].

As to `CCc1nn2ncccc2c1-c1ccnc(NC2CC2)n1`, the inhibition was 13.8% in assay [1]; 1.9% in [2]; 1.77% in [3]; -3.19% in assay [4]; 2.45% in assay [5]; 3.64% in assay [6]. The inhibition in assay [7] was 2.46%; in [8], 3.6%; in assay [9], 2.94%; in [10], 5.5%.

As for `Fc1ccc(-c2cc(-c3c[nH]nc3-c3ccccn3)ccn2)cc1`, the inhibition in [1] worked out at 11.8%; in assay [2], 2.82%; in assay [3], 1.26%; in [4], 7.36%; in assay [5], 19.4%; in [6], 5.13%. Moreover, the inhibition turned out to be 2.43% in [7], 2.33% in assay [8], 8.21% in assay [9] and 3.92% in assay [10].

On to `CC(C)(CO)CNC(=O)c1ccc2c(c1)/C(=N/Nc1ccc(S(N)(=O)=O)cc1)C(=O)N2`, for which the inhibition in assay [1] is 72.3%; in assay [2], -0.08%; in assay [3], -0.01%; in [4], -4.01%; in assay [5], 18.8%; in assay [6], 9.94%. In addition, the inhibition in assay [7] worked out at 49.1%; in assay [8], 33.5%; in assay [9], 72.5%; in assay [10], 13.8%.

On to `NS(=O)(=O)c1ccc(N/N=C2\C(=O)Nc3ccc4ncccc4c32)cc1`, for which the inhibition worked out at 82.8% in assay [1]; 0.32% in assay [2]; 4.11% in [3]; 6.43% in assay [4]; 43.2% in [5]; 37.3% in [6]. The inhibition is 78.9% in assay [7], 57.7% in assay [8], 82.7% in assay [9] and 45.3% in assay [10].

`COC(=O)c1sc(-n2cnc3cc(OC)c(OC)cc32)cc1OCc1ccccc1C(F)(F)F`: the inhibition came to 54.9% in assay [1]; 2.68% in [2]; 2.31% in [3]; 11.6% in assay [4]; 10.7% in assay [5]; 24.8% in assay [6]. The inhibition in assay [7] was 64.5%; in assay [8], 9.09%; in [9] it was 27.8%; in assay [10], 25.1%.
